Assay results as given in PubChem BioAssay AID720568 (Broad Institute, 2013).
Entries with a potency or affinity are not part of this list. The source made the active and inactive calls. The rule behind the calls is not given here.

Assay: HepG2 cell cytotoxicity, dose response, cytotoxicity control, dry powder samples (AID 720568)
Settings: plate reader; series mostly up to 15 µM

Row | Structure (SMILES) | outcome
1 | COc1ccc(CSc2nnc(-c3ccccc3)o2)cc1 | inactive
2 | c1ccc(CSc2nnc(-c3ccccc3)o2)cc1 | inactive
